Measured values: the supplement of paper PMC6555819

Tested on: VDR:RXRa (NR concentration 270 nM, RXRa partner concentration 90 nM)
Assay: PBM binding z-score (relative to random genomic background probes); higher = stronger binding; sequences stand for … in GC…GCGATTGACAGCGTAGAATGAAGG
Experimental: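 Protein-binding microarray (Agilent 4x180K custom design, double-stranded 60-nt probes: 5' GC cap, 34-nt variable region, 24-nt constant primer region; full probe sequence given). Purified or IVT nuclear receptor:RXRα heterodimers (3:1 NR:RXRα, mostly 270:90 nM) or homodimers were incubated for 1 h in PBS with 2% milk and no ligand, then detected with Alexa488 antibodies. Fluorescence from o1-orientation probes (~5 replicates averaged) was converted to z-scores against 500 random hg19 background probes. Variable regions are seed direct-repeat (DR0–DR5) sites, all their single-nucleotide variants and half-site ablations.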

| Sequence | PBM binding z-score |
| --- | --- |
| CCTTCTGGGCCATCAGGTCATTGATATCAACGTT | 1.81 |
| TCTTGTAGATCAAGCAGGTTAACAAAGCCTGAGT | 0.729 |
| ACTATTAGTTGAGACGCGGGCAACCGATAGGTTG | -0.235 |
| CCTAGTTGGTGAAGGTCACACACGCTATAGGTAC | 3.4 |
| CCTAGCAGGCCAATCTGAGTCACTCAAGGCTTGA | -0.947 |
| GCTCGGAGCACAAGGTCAGAGCTTTGTCCGTAGA | 1.2 |
| AACACAGGGTCACTAGGCCAGAGTAGGTACGAAT | 3.96 |
| GCTCGGAGGACACGGTCAGAGCTTTGTCCGTAGA | -0.792 |
| ATCTCTAGGTAACAAGTTCAGTAAAAGAGAGGAC | 1.96 |
| CCTACTGGGCCAAGGTCGTTGATCAGTCAAAGCA | 0.505 |
| ATATGTATGTTATCGGGTCATTCAGTTTGCGCAT | 4.9 |
| TCTGCTAGGTCAACGACGGTCAGCTAATCTGCTA | 2 |
| GATACAGGGTCAGCTAGAGGCGAGAGTATGGAAA | 2.6 |
| CGTATTAGTTGACCATAAGGGCAACCGAAGCTCG | 0.396 |
| CCTGACAGGTGAGAAGGTAACTCAGCCTCGATTA | -0.0801 |
| CGTCCAATGTCAGAGAGGTCAGTGAATGCCGAGT | 5.22 |
| ATAAGTAGGTTATCGGGTCATTCAGTTTGCGCAT | 5.16 |
| CCGACTGGAGCAAGGTTACCATAACGCACAGCCA | 0.139 |
| TAGCCTCGGTCATGGGCCAGTATACCACGCGAAC | -0.162 |
| ATCGAAAGGTCGTGAGGTGAGCATACAGAAAGGC | 3.19 |

| Sequence | PBM binding z-score |
| --- | --- |
| TCTGCTAGGTCAGTTGGTCAGCGAACGAGCTGCC | 0.114 |
| CGTCAAAGTTCAACTAAGGTAACGGAAAGCACGC | 4.7 |
| TGTCAAAGTTCAAAGGTAACGTAGGTATCCACAC | 5.15 |
| AGAACAAGGGCACGCTGAGTTGATAGCAGAGTAG | 1.36 |
| ATCTCTAGGTAAGACTCAGTTCAGCGAAGAACGC | 0.97 |
| ATACCAAGGTGATCGTGAGGTCGTTGTTACTAAC | 3.18 |
| TTACCAAGGTGAAGGACGTTGATCCCTCTGTAGA | 0.111 |
| TCGAGTGGGTTAGGGGCATTCAGAATGGCGTCGA | 1.04 |
| CTCGAAAGGTCGTGCTCAGGTGAGTCTACCAAAC | 3.35 |
| TCTATTAGTTGAAGGGCAACAGACGAGTCCGTTT | 1.01 |
| CGTCCAAGGCCATAGGAGGTCAGTGAAGACAGAT | 2.71 |
| ATCTCTAGGTAAGACTCAGTCCAGTGAAGAACGC | 0.327 |
| GATACAGGGACAGCTAGAGGCCAGAGTATGGAAA | -0.526 |
| GGAACGAGGGCATGCGAGTTGATAGCATGGCGAT | 2.9 |
| CCTAGCATGCCAATCTGGGTCACTCAAGGCTTGA | 0.733 |
| GATACAGGGTCACCTAGAGGCCAGAGTATGGAAA | 4.76 |
| ATCTGTAGGTAAGACTCAGTTCAGTGAAGAACGC | 0.82 |
| AATAGAGGGTCATCGTAGGCCAGAGTACGCACAG | 4.64 |
| CAAACTAGGTCCCCGGAAGGTCAAAGTCCGCATG | 3.23 |
| CGAACTAGGTCAAGGACAGTGAGTCTCCGCACGC | 1.16 |
